Source: PubChem BioAssay
Sampled rows, rich in hits. Any-hit rate of the full collection: about 2.1%.
Platelet DG rel = platelet dense granule release activity. inhibition, %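 (compounds screened at 7.5 µM in platelet-rich plasma)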. 300,000 compounds, 0.22% hits. human platelet-rich plasma, SFLLRN dense granule ATP release, luminescence;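 active = mean replicate score, as percent of positive control, at or above 50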
Wee1 degr inh = human Wee1 degradation inhibition, primary screen | P30291 | HeLa Luc-Wee1K328M stability, luciferase luminescence; 100% = proteasome inhibitor MG132 effect | reporter increase, % at 5 µM | 220,000 compounds, 1.2% hits;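 active = activation above the mean of all tested compounds plus 3 SD, set per screening run, cut at about 8.8% in these data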;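 also: cells exposed to compound for 20 h before luminescence read; 0% = DMSO alone and 100% = MG132 at 30 µM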
aSyn 5UTR inh = MLPCN primary screen, SNCA 5' untranslated region; 300,000 compounds, 0.82% hits; inhibition, % (tested at 7.5 µM); AID 1813; alpha-synuclein 5'UTR reporter, inhibitor activity; in the data active = inhibition above about 60%;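 also: H4 neuroglioblastoma cells stably carrying SNCA 5'UTR luciferase fusion; 0% = DMSO wells and 100% = positive control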
HIF act = HIF pathway transcriptional activation | U2OS HRE-luciferase reporter, luminescence; normalized: DMSO 0%, desferrioxamine 100% | activation, % at 7.5 µM (by protocol) | 300,000 compounds, 0.32% hits | AID 1910;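 active = mean activation of at least 10% of the iron chelator positive control signal, with at least half of replicates also reaching 10%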
KLF5 inhibitor = kruppel-like factor 5 inhibition; DLD-1 KLF5 promoter-luciferase reporter, luminescence; 290,000 compounds, 0.23% hits; inhibition, % at 5 µM;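 active = inhibition above a per-plate limit of that plate's mean compound inhibition plus 3 SD, cut at about 60% in these data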;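 also: 0% = DMSO wells and 100% = LY294002 at 200 µM; higher means less KLF5 promoter-driven luciferase light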
Wee1 degr conf = human Wee1 degradation inhibition, confirmation; shares compounds with Wee1 degr inh; HeLa Luc-Wee1K328M degradation, luminescence; vehicle 0%, proteasome-blocked wells 100%; activation, % at 5 µM; 1,100 compounds, 4% hits; in the data active = activation above about 8.9%
* marks the source's active call; other numbers are inactive results; · = no result given.

SMILES	Platelet DG rel	Wee1 degr inh	aSyn 5UTR inh	HIF act	KLF5 inhibitor	Wee1 degr conf
CC(=O)Nc1ccc(S(=O)(=O)c2cc(O)ccc2O)cc1	2	·	-9	-1	-39	·
CN(CC(=O)Nc1ccc(F)c(F)c1F)C(=O)c1ccc(=O)[nH]c1	-7	·	-14	0	-11	·
CC(C)CN(C(=O)COC(=O)CNC(=O)c1ccccc1F)c1c(N)n(Cc2ccccc2)c(=O)[nH]c1=O	0	·	14	1	·	·
Cc1cccc(C(=O)NNC(=O)C2CC2)c1	1	·	9	0	-25	·
COc1cc(C2Nc3cc(Cl)c(S(N)(=O)=O)cc3S(=O)(=O)N2)cc(OC)c1OC (centres undefined)	-11	12*	-19	0	9	-1
CCN1CCN(c2nc(Nc3ccc(OC)cc3)nc(N)c2[N+](=O)[O-])CC1	4	12*	-13	0	-16	1
Cc1cc(C)c(NS(=O)(=O)c2cccc3cccnc23)c(C)c1	4	2	-38	0	-25	·
O=C(N/N=C/c1ccco1)c1cc(=O)[nH]c2ccccc12	3	28*	-6	-1	-18	0
Nc1nc(COc2ccc(F)cc2Cl)nc(N2CCCCC2)n1	-4	0	24	0	-25	·
O=C(Nc1ccc(Cl)c(Cl)c1)Nc1nccs1	7	14*	-64	4	33	25*
Cc1cccc(C(=O)NCC(=O)OCC(=O)N2CCc3ccccc32)c1	-9	13*	-15	0	-13	0
c1ccc2[nH]c(NN=C3CCCCCC3)nc2c1	6	17*	-114	4	-21	3
Cc1ccc(NC(=O)COC(=O)CNC(=O)c2ccc(Br)cc2)c(C)c1	-1	14*	-1	0	-45	1
Cc1ccc(C(=O)c2cccc(N)c2)cc1C	3	0	82*	-3	-4	·
Cc1ccc(/C=C/C(=O)O)cc1S(=O)(=O)N1CCc2ccccc2C1	10	-2	15	0	-5	·
O=C(Nc1ccc(-c2nc3ccccc3[nH]2)cc1)c1ccco1	0	3	-133	2	-146	·
COc1ccccc1N=Nc1nc(-c2ccccc2)c(-c2ccccc2)[nH]1	3	-2	-16	1	-22	·
COc1ccc(C(=O)NCC(=O)OCC(=O)c2cc(OC)c(OC)c(OC)c2)cc1OC	-4	-3	-2	0	-53	·
O=[N+]([O-])c1cccc(NNS(=O)(=O)c2ccccc2F)c1	3	·	-15	0	6	·
CC(=O)Nc1ccc(S(=O)(=O)NCc2ccncc2)cc1	10	12*	-8	0	-3	-1
O=C(COc1ccc([N+](=O)[O-])cc1)Nc1ccc(NC(=O)c2ccccc2)cc1	-13	·	3	0	-44	·
CCOc1ccc(NC(=S)N(CCOC)C2CCN(C(C)C)CC2)cc1	4	·	5	-1	-46	·
CCOC(=O)c1c(Nc2ccccc2OCCOC)n[nH]c1C	4	11*	7	-1	-32	0
O=C(NCc1cccs1)c1cccc(Nc2nc3ccc(Br)cc3[nH]2)c1	-3	15*	38	0	-37	3
CCC(=O)Oc1ccc(C(=O)Nc2ccc([N+](=O)[O-])cc2)cc1	5	12*	-170	4	-86	3
CCCCN(C(=O)c1ccc2c(c1)OCO2)c1ccccc1	1	14*	-9	0	-6	0
Cc1ccccc1C(=O)N/N=C/c1ccc([N+](=O)[O-])s1	-2	-1	93*	-3	-20	·
CC(=O)Nc1nc(C)c(CCC2OCCO2)c(=O)[nH]1	1	11*	-13	-2	-31	0
Cc1cc2cc(CNC(=O)NC3CCCCC3)ccc2[nH]1	-6	2	-17	0	-10	·
C=C1CCN([C@@H](CC(C)C)C(=O)N2CCCC2)S(=O)(=O)c2ccccc21	3	·	18	0	·	·
